For 39 molecules, Potency, activity, negative = inhibition and activity change, negative = inhibition results are on record in PubChem BioAssay (Tox21).

In assay [1] the target is Acetylcholinesterase (Homo sapiens) (UniProt P22303). Description: Acetylcholinesterase (AChE) small molecule antagonists: colormetric cell-based qHTS assay (AID 1347395). Further: nearly all actives have a fitted effect of over 30% in size. Further: potency means the concentration at half of the fitted maximal effect. Summed up:
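In this cell-based qHTS, attached SH-SY5Y cells were treated with test chemicals for 30 min, after which acetylthiocholine hydrolysis was followed by DTNB colour development over 90 min at 37 C.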
In general terms: qHTS replaces the single test concentration by a dilution series.

The target is the same in assay [2]. Description: Acetylcholinesterase (AChE) small molecule antagonists: enzyme-based qHTS assay (AID 1347397). Further: nearly all actives have a fitted effect of over 55% in size. The following applies: Potency: AChE enzyme activity inhibition; outcome: AChE enzyme activity inhibition. Summed up:
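rhAChE 50 mU/mL (dispensed) + cpd or DMSO, 30 min RT; add DTNB/acetylthiocholine cocktail, 10 min RT; colorimetric thiocholine readout. qHTS, 1536-well format.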

For assay [3] the target is unchanged. Nature of the assay: Acetylcholinesterase (AChE) small molecule antagonists: fluorescence cell-based qHTS assay (AID 1347398). Further: nearly all actives have a fitted effect of over 50% in size. Further: potency means the concentration at half of the fitted maximal effect. The settings on record: Potency: AChE activity; outcome: AChE activity. Summed up: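 Read-out is Thiolite Green fluorescence at Ex/Em = 490/520 nm, formed by reaction with thiocholine released when cellular AChE in SH-SY5Y cells hydrolyzes acetylthiocholine. Compounds were preincubated 30 min at 37 C before substrate.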

Assay [4] has the same target. Description: Acetylcholinesterase (AChE) small molecule antagonists: enzyme-based qHTS assay with human liver microsomes (AID 1347399). Further: nearly all actives have a fitted effect of over 60% in size. The following applies: Potency: qHTS inhibition; outcome: qHTS inhibition. The method, boiled down:
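Recombinant human AChE (50 mU/mL in the enzyme mix) and human liver microsomes (0.25 mg/mL final) were preincubated with compound and NADPH (0.25 mg/mL final) for 30 min at 37 C. Acetylthiocholine/DTNB was then added; thiocholine was read colorimetrically after 10 min at room temperature.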

Values without a mark were called inactive. Inconclusive results are not listed. Active and inactive are the calls of the source. The call rests on the fitted dose curve.
On the % scale 0 is the no-effect control and ±100 the full control effect.

Sequence of Acetylcholinesterase (Homo sapiens) (P22303 whole entry, looked up): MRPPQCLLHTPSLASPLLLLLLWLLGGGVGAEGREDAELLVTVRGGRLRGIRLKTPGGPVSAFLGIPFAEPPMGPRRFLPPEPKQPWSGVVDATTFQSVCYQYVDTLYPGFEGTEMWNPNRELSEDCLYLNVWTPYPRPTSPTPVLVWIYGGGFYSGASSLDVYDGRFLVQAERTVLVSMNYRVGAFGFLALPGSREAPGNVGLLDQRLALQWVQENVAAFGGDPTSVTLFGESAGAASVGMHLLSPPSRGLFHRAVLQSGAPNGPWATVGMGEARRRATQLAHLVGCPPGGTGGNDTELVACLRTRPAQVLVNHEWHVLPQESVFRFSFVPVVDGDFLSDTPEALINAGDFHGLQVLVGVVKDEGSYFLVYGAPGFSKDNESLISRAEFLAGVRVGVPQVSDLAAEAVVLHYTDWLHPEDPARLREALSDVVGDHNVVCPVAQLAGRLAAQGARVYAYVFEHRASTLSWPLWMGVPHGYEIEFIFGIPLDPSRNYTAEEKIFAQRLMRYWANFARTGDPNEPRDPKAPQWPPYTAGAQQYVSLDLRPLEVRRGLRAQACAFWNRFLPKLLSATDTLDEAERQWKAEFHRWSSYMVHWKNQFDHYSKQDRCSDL

Take `C[N+](C)(CCOc1ccccc1)Cc1cccs1`: the Potency result in assay [1], in assay [2], in assay [3] and in assay [4] was “inactive” each time.
Take `C=C[Si](C)(C)O[Si](C)(C)C=C`: the Potency entry in assay [1], in assay [2], in assay [3] and in assay [4] was “inactive” throughout.
`C/C(=N\[Si](C)(C)C)O[Si](C)(C)C`: the Potency result in assay [1], in assay [2], in assay [3] and in assay [4] was “inactive” in each case.
Turning to `CNC(=S)NC`, the Potency result in assay [1], in assay [2], in assay [3] and in assay [4] was “inactive” throughout.
Consider `[O]=[Mo](=[O])=[O]`, for which the activity, negative = inhibition in assay [1] was 2.74% [at 23.6 µM]. The activity change, negative = inhibition in assay [2] is 0.153% [at 23.6 µM]; in assay [3], 0.826% [at 23.8 µM]; in assay [4], 0.081% [at 23.6 µM].
In the case of `CC(C)(C)c1cc(C=O)cc(C(C)(C)C)c1O`, the Potency result in assay [1], in assay [2], in assay [3] and in assay [4] was “inactive” each time.
As for `CCOC(=O)[C@H](CCc1ccccc1)N[C@H]1CS[C@H](c2cccs2)CN(CC(=O)O)C1=O`, the Potency entry in assay [1], in assay [2], in assay [3] and in assay [4] was “inactive” throughout.
Take `CC(C)=CCCC(C)CCOC(=O)C(C)C` (stereo unspecified): the Potency entry in assay [1], in assay [2], in assay [3] and in assay [4] was “inactive” each time.
With `CC(C)(C)c1cc(CCC(=O)NN)cc(C(C)(C)C)c1O`, the Potency entry in assay [1], in assay [2], in assay [3] and in assay [4] was “inactive” throughout.
Turning to `CN1CCCN=C1COC(=O)C(O)(c1ccccc1)C1CCCCC1` (stereo unspecified), the Potency result in assay [1], in assay [2], in assay [3] and in assay [4] was “inactive” each time.
For `O=C(O)c1cc(C(=O)O)c(C(=O)O)cc1C(=O)O`, the Potency result in assay [1], in assay [2], in assay [3] and in assay [4] was “inactive” each time.
Turning to `Cc1c(C(=O)NCCO)[n+](=O)c2ccccc2n1[O-]`, the Potency entry in assay [1], in assay [2], in assay [3] and in assay [4] was “inactive” throughout.
Consider `CCC(C(=O)OCCOCCN(CC)CC)c1ccccc1` (stereo unspecified), for which the Potency entry in assay [1], in assay [2], in assay [3] and in assay [4] was “inactive” in each case.
Consider `CC(C)C(=O)O`, for which the Potency entry in assay [1], in assay [2], in assay [3] and in assay [4] was “inactive” each time.
With `CN(C)CCN1CCN(c2cccc(Cl)c2)C1=O`, the Potency result in assay [1], in assay [2], in assay [3] and in assay [4] was “inactive” in each case.
`O=C(OCc1ccccc1)C(=O)OCc1ccccc1`: the Potency result in assay [1], in assay [2], in assay [3] and in assay [4] was “inactive” in each case.
With `O=C(O)c1cccc(Cl)n1`, the Potency entry in assay [1], in assay [2], in assay [3] and in assay [4] was “inactive” each time.
On to `COCCCC/C(=N\OCCN)c1ccc(C(F)(F)F)cc1`, for which the Potency result in assay [1], in assay [2], in assay [3] and in assay [4] was “inactive” in each case.
As to `O=C1CCCN1CCO`, the Potency result in assay [1], in assay [2], in assay [3] and in assay [4] was “inactive” each time.
As to `C=CC1CO1` (stereo unspecified), the Potency result in assay [1], in assay [2], in assay [3] and in assay [4] was “inactive” each time.
Turning to `Cc1ccc(O)c([N+](=O)[O-])c1`, the Potency entry in assay [1], in assay [2], in assay [3] and in assay [4] was “inactive” in each case.
As for `CCCCc1ccc2nc(NC(=O)OC)[nH]c2c1`, the Potency entry in assay [1], in assay [2], in assay [3] and in assay [4] was “inactive” in each case.
Consider `NCC1CCCC(CN)C1` (stereo unspecified), for which the Potency entry in assay [1], in assay [2], in assay [3] and in assay [4] was “inactive” in each case.
`CC(CN(C)C)CN1c2ccccc2CCc2ccccc21` (stereo unspecified): the Potency result in assay [1], in assay [2], in assay [3] and in assay [4] was “inactive” in each case.
In the case of `CC1OC(=O)C(C)OC1=O` (stereo unspecified), the Potency result in assay [1], in assay [2], in assay [3] and in assay [4] was “inactive” throughout.
Consider `O=[Si]=O`, for which the Potency entry in assay [1], in assay [2], in assay [3] and in assay [4] was “inactive” each time.
For the molecule `CC(C)(C)N(CCO)CCO`, the Potency result in assay [1], in assay [2], in assay [3] and in assay [4] was “inactive” in each case.
`Cc1cccc(C)c1NC(=O)c1cc(S(N)(=O)=O)c(Cl)cc1O`: the Potency result in assay [1], in assay [2], in assay [3] and in assay [4] was “inactive” throughout.
As to `CC1c2ccccc2CN1NC(=O)c1ccc(Cl)c(S(N)(=O)=O)c1` (stereo unspecified), the Potency result in assay [1], in assay [2], in assay [3] and in assay [4] was “inactive” in each case.
As for `CC(=O)Nc1ccccc1C`, the Potency entry in assay [1], in assay [2], in assay [3] and in assay [4] was “inactive” each time.
As to `Cc1ccco1`, the Potency result in assay [1], in assay [2], in assay [3] and in assay [4] was “inactive” in each case.
Take `BrC/C=C/CBr`: the activity, negative = inhibition in assay [1] is 1.18% [at 23.6 µM]. In addition, the activity change, negative = inhibition in assay [2] is 2.59% [at 23.6 µM]; in assay [3] it was 7.15% [at 23.8 µM]; in assay [4] it was -2.1% [at 23.6 µM].
For the molecule `N=C(N=C(N)N)N1CCOCC1`, the Potency entry in assay [1], in assay [2], in assay [3] and in assay [4] was “inactive” in each case.
Take `CCCCCCCCC(=O)Cl`: the Potency result in assay [1], in assay [2], in assay [3] and in assay [4] was “inactive” each time.
As for `Nc1ccccc1O`, the Potency entry in assay [1], in assay [2], in assay [3] and in assay [4] was “inactive” in each case.
Consider `NC(=O)c1c(Cl)cccc1Cl`, for which the Potency result in assay [1], in assay [2], in assay [3] and in assay [4] was “inactive” each time.
Regarding `Nc1ccc(C(=O)OCC(O)CO)cc1` (stereo unspecified), the Potency result in assay [1], in assay [2], in assay [3] and in assay [4] was “inactive” each time.
Take `CCCCCCCCCOC(=O)c1ccccc1C(=O)OCCCCCCCCC`: the Potency result in assay [1], in assay [2], in assay [3] and in assay [4] was “inactive” in each case.
Turning to `CC[C@H]1CC[C@H](NCc2cc3c(cc2OC)[C@H]2C[C@H]2C(=O)N3C)[C@H](c2ccccc2)N1`, the Potency in assay [1] was 31.7 µM (active); in assay [3] it was 35.6 µM (active). For the same molecule, the Potency result in assay [2] and in assay [4] was “inactive” throughout.
